These results are taken from PubChem BioAssay AID651813 (National Center for Advancing Translational Sciences (NCATS), 2012).

Molecules are shown by their SMILES. The campaign covered roughly 2,100 compounds. About 1,100 (52%) were called active. Inconclusive results (about 27%) are left out. So high a share suggests a set chosen from earlier hits. The list shows a part of the results. Values without a mark were called inactive. Calls follow the shape of the dose curve; as a rule, active = well fitted inhibition curve with a large enough effect; inconclusive = small, poorly fitted or top-dose-only effect; inactive = no such curve, though single readings can be large or run the other way.
Potency is read from the fitted curve at half-maximal effect.

Chain of DNA dC->dU-editing enzyme APOBEC-3G (Homo sapiens) (Q9HC16 whole entry, looked up): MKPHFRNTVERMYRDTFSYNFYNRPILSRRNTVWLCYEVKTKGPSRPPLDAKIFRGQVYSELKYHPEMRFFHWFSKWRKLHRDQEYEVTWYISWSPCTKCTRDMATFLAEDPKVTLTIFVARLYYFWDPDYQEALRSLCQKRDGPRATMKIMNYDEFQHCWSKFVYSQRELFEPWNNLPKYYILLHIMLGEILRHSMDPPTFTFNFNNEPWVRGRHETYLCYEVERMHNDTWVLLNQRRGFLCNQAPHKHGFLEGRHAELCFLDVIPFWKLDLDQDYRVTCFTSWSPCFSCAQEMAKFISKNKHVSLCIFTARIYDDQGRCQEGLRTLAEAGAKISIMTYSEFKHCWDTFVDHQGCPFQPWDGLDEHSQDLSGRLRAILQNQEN

This test concerns the target DNA dC->dU-editing enzyme APOBEC-3G (Homo sapiens) (UniProt Q9HC16). Put plainly: qHTS for inhibitors of Vif-A3G interactions: Cherry picks counterscreen.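 Also: hits raise yellow fluorescence by blocking Vif-driven A3G-eYFP degradation; nearly all actives have a fitted effect of over 70% in size.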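 As to max response: max response given as percent of control signal.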 Particulars: HeLa A3G-eYFP + Vif (tagged APOBEC3G with the HIV-1 protein that degrades it), eYFP fluorescence, 24 h. The method in brief:
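HeLa cells stably expressing A3G-eYFP and Vif were treated for 24 h at 37 deg C with compounds at several concentrations; yellow fluorescence (Ex 488 nm, Em 500-530 nm) read by Acumen Explorer, MG132 as positive control.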
(Quantitative high-throughput screening tests each substance at several concentrations.)
Consider `COc1cc(/C=C(\C#N)c2nc3ccccc3s2)ccc1OCC(=O)Nc1ccccc1`, for which the Potency was 15.8 µM (active).
On the same count and under the same terms, next, `CN(C)c1ccc(/C=C/c2ccnc3ccccc23)c(N)c1`: 2.91 µM (active); `N#CC1=C(N)Oc2cc(N)ccc2C1c1cccc(F)c1` (stereo not given): 4.98 µM (active).
On the same count and under the same terms, in the case of `COc1ccc(NC(=O)C2(C)Cc3c(-c4cccc(C(N)=O)c4)ccnc3O2)cn1` (stereo not given) it was 7.9 µM (active); in that of `O=C1CC(c2ccccc2)Cc2[nH]c(=O)c(-c3nc(-c4cccc(Cl)c4)cs3)cc21` (stereo not given), 2.59 µM (active).
With `CSc1ccccc1NC(=O)COC(=O)/C=C/c1ccco1`, the max response was -23.9%.
For `COc1cc2c3nnc(-c4ccc(F)cc4)c-3cn(Cc3ccc(C)cc3)c2cc1OC`, the Potency was 9.94 µM (active).
Same read-out and setting: in the case of `CC1(C)CCN2CCC(C)(C)c3c(O)ccc1c32` it was 5.59 µM (active); in that of `CC(=O)Nc1sc2c(c1-c1nc3ccccc3s1)CCN(C(C)C)C2`, 18.4 µM (active).
On the same count and under the same terms, next, `COc1cccc(/C=N/NC(=O)c2cc3c(OC)c(OC)ccc3[nH]2)c1OC`: 7.9 µM (active).
As to `COc1ccc(OC)c(NC(=O)c2cc(-c3cc(C)cc(C)c3O)n[nH]2)c1`, the max response was -1.73%.
On to `Cc1c(C(=O)N2CCOCC2)[nH]c2c1C(=O)CC(c1ccccc1Cl)C2` (stereo not given), for which the Potency was 8.86 µM (active).
On the same count and under the same terms, in the case of `COc1ccc(OC)c(Nc2ncnc3c2cnn3-c2cccc(Cl)c2)c1` it was 7.31 µM (active).
Same read-out and setting: in the case of `COc1ccc(CNCC(=O)Nc2ccccc2-n2cccc2)cc1` it was 9.94 µM (active).
For the compound `N#CC1=C(S)N(c2ccc(F)cc2)C2(CCCCC2)NC1=O`, the max response was 4.28%.
Still for that read-out and setting: in the case of `CCNC(=S)N/N=C(\C)c1ccc(N2CCOCC2)cc1` it was -8.21%.
As for `CC(=O)Nc1ccc(CC(=O)NCCC(c2ccccc2)c2ccccc2)cc1`, the Potency is 15.8 µM (active).
As to `COc1cc2c(cc1OC)CN(C(=O)c1ccc3nc[nH]c3c1)CC2`, the Potency is 14 µM (active).
Still for that read-out and setting: next, `O=[N+]([O-])c1cc(-c2nc(-c3ccccc3)no2)ccc1NCc1ccco1`: 10.3 µM (active); `CCOC(=O)Nc1ccc2nc(-c3cscn3)[nH]c2c1`: 8.86 µM (active); `N#C/C(=C/c1ccc(O)c(O)c1)c1nc2ccccc2[nH]1`: 3.14 µM (active).
The same measure, in the same setting: in the case of `COC(=O)c1sc2cc([N+](=O)[O-])cc(SCC(C)C)c2c1N` it was 8.2 µM (active).
As to `Cc1ccc(CNC(=O)c2cccc3c2C(=O)c2ccc(N4CCC(C)CC4)cc2S3(=O)=O)cc1`, the max response is -0.215%.
The same measure, in the same setting: next, `COc1ccc(C2=NOC(C(=O)NCc3ccc(F)cc3)C2)cc1` (stereo not given): -20.8%.
Take `C/C(CC(=O)NCc1ccc(Cl)cc1)=N\NC(=O)COc1ccc(C)cc1Br`: the Potency is 14 µM (active).
The same measure, in the same setting: in the case of `C=C(C(=O)c1ccccc1)C(NC(C)(C)C)c1ccccc1` (stereo not given) it was 14 µM (active).
As for `CC1(C(=O)NCc2ccc(F)c(F)c2)Cc2c(-c3cccc(C(N)=O)c3)ccnc2O1` (stereo not given), the Potency is 17.7 µM (active).
On the same count and under the same terms, next, `COc1ccc(NC(=O)C2(C)Cc3c(-c4ccc5c(c4)OCO5)ccnc3O2)cn1` (stereo not given): 7.04 µM (active); `Cc1ccc(O)c(NC(=O)c2cc(-c3ccccc3O)no2)c1`: 23.1 µM (active).
For the compound `CC(=O)c1cccc(NC(=O)C2CCCN(S(=O)(=O)c3cccc4nonc34)C2)c1` (stereo not given), the max response is 11.2%.
Take `CCOC(=O)N1CCN(C(=O)c2[nH]c(C(F)(F)F)nc2-c2ccccc2)CC1`: the Potency is 15.8 µM (active).
The same measure, in the same setting: in the case of `COc1cc(C(=O)Nc2nnc(Cc3ccccc3)s2)cc(OC)c1OC` it was 12.5 µM (active).
With `COc1ccc(/C=C2\Oc3cc(OC(=O)N4CCOCC4)ccc3C2=O)c(OC)c1`, the max response is -18.4%.
As to `Nc1ncnc2c1ncn2[C@@H]1O[C@H](CNCc2ccc(OCc3ccccc3)cc2)[C@@H](O)[C@H]1O`, the Potency was 12.5 µM (active).
Take `O=C(N/N=C\C=C\c1ccc([N+](=O)[O-])o1)c1cccs1`: the Potency is 14 µM (active).
For `CN1CCN(c2nc3ccccc3nc2NS(=O)(=O)c2ccc(Br)cc2)CC1`, the max response is -6.45%.
Regarding `CNC(=O)C(Sc1nc(C)nc2c1oc1ccccc12)C(C)=O` (stereo not given), the max response was -16.6%.
Take `CCCC1=[N+](CC(=O)c2ccc(Br)cc2)CCn2cccc21`: the max response is -25.2%.
As to `N#C/C(=C\c1ccccc1[N+](=O)[O-])C(=O)NCc1ccccc1`, the max response was 2.31%.
With `C=CCn1c(O)c(N=NC(=O)CNC(=O)c2ccco2)c2ccccc21`, the Potency is 12.5 µM (active).
As to `COc1cc(SC)ccc1C(=O)N1CCN(c2ccccc2OC)CC1`, the Potency is 5.59 µM (active).
Same read-out and setting: in the case of `CN(C)c1ccc(/C=C2\Cc3ccccc3C2=O)cc1` it was 2.59 µM (active); in that of `COc1cc(NC(=O)C2=C(N3CCOCC3)/C(=C\c3ccc(N(C)C)cc3)CCC2)cc(OC)c1OC`, 3.53 µM (active).
As for `CN(C)c1ccc(/C=C/c2nc3ccccc3c(=O)n2CCO)cc1`, the Potency is 20.6 µM (active).
Same read-out and setting: in the case of `N#CC1=C(N)Oc2cc(N)ccc2C1C1CC=CCC1` (stereo not given) it was 5.59 µM (active); in that of `CCOC(=O)c1c(C)[nH]c(C(=O)N/N=C/c2cccc(OC)c2)c1C`, 15.8 µM (active); in that of `N#Cc1ccc(-c2cccs2)nc1SCc1c(F)cccc1Cl`, 1.84 µM (active).
On the same count and under the same terms, in the case of `CCCNc1c(F)c(F)c2c(C)c3ccccc3nc2c1F` it was 12.5 µM (active); in that of `CCOC(=S)SCC(=O)N1CCc2cc(OC)ccc2C1C1C(=O)CCCC1=O` (stereo not given), 14 µM (active); in that of `Cc1cc2nc3c(=O)n(Cc4ccccc4)c(=O)[nH]c3nc2cc1N`, 6.27 µM (active).
The same measure, in the same setting: next, `CCN(CC)c1ccc(/C=C/c2cc(-c3ccccc3)c3ccccc3n2)cc1`: 1.98 µM (active).
With `O=C(O)CSc1c2ccccc2cc2ccccc12`, the max response is -3.73%.
For the compound `O=c1[nH]c(CN2CCN(c3ccccc3)CC2)nc2scc(-c3ccccc3)c12`, the Potency is 9.2 µM (active).
Still for that read-out and setting: in the case of `CN(C)c1ccc(/C=C/c2cc(/C=C/c3ccc(N(C)C)cc3)c3ccccc3n2)cc1` it was 3.66 µM (active); in that of `Cc1c(C(=O)Nc2cccnc2)oc2ccc(Br)cc12`, 12.5 µM (active).
Regarding `COc1ccc2c(c1)c(C(=O)N/N=C/c1ccc(Cl)cc1)c(C)n2C`, the Potency is 12.5 µM (active).
For `CCSc1nccc(-c2nn(-c3ccc(C)cc3)ccc2=O)n1`, the Potency is 3.53 µM (active).
`CCN1/C(=C/c2cccc[n+]2C)Sc2ccc(OC)cc21`: the Potency was 20.6 µM (active).
As for `CCN(CC)c1ccc(/C=C/C(=O)c2ccc(Br)cc2)cc1`, the max response was 26.9%.
For the compound `Cc1cc(NC(=O)Nc2nnc(N(C)Cc3ccccc3)s2)ccc1Br`, the max response was 20.9%.
